Assay outcomes deposited in PubChem by several laboratories.
This is a sample that favours compounds with a hit; in the whole collection about 3.5% have one here.
Mtb bLac sens – beta-lactam sensitization of Mtb H37Rv, H37Rv. M. tuberculosis H37Rv growth with meropenem, percent inhibition. inhibition, % at 25 µM. 330,000 tested, 0.27% active; call rule not given here;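 also: growth measured after seven days incubation then overnight dye step; 0% = bacteria only wells and 100% = bacteria with antibiotic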
Mtb UGM inh – M. tuberculosis UGM enzyme inhibitors, primary screen, biochemical, fluorescence polarization, single point; inhibition, % at 10 µM; purified UGM, fluorescence polarization probe displacement; 320,000 tested, 0.06% active; UDP-galactopyranose mutase (Mycobacterium tuberculosis (strain ATCC 25618 / H37Rv)), …; in the data active = inhibition above about 10%, passing the limit was not always enough; inconclusive = no clear call, values can overlap the other calls
Rv3671c inh – Rv3671c serine protease inhibitors, primary screen, biochemical, fluorescence polarization, M. tuberculosis H37Rv | inhibition, % at 5.96 µM | P9WHR9 | 320,000 tested, 0.048% active; in the data active = inhibition above about 38%;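 also: extracellular domain of Rv3671c used as enzyme; 0% = enzyme with DMSO and 100% = no enzyme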
Target sequence (P9WHR9 whole entry, looked up, the tested form may be a part): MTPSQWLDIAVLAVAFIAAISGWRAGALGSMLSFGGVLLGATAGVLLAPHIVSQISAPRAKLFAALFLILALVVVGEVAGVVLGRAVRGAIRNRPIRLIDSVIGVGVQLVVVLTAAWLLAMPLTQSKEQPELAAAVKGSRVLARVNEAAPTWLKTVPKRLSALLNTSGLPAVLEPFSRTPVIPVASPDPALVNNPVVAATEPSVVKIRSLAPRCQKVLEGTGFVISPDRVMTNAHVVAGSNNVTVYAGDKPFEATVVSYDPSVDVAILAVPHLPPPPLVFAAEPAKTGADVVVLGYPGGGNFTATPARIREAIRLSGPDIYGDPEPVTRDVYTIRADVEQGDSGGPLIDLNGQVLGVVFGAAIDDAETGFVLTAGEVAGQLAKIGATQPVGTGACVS
GDH-TPI counter-1 – GDH-TPI coupling enzyme inhibitors, primary screen, artefact control for M. tuberculosis FBA inhibitor project, biochemical, absorbance, full deck; GDH-TPI coupled enzyme counterscreen, NADH absorbance; inhibition, % at 4.8 µM; 360,000 tested, 1.2% active; in the data active = inhibition above about 30%;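 also: 0% = DMSO wells and 100% = wells lacking the enzyme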
FBA Mtb inh – Mtb FBA enzyme inhibitors, primary screen, biochemical, fluorescence, strain H37Rv; purified M. tuberculosis FBA, fluorescence read-out; AID 588726, 2011; inhibition, % at 1 µM; 360,000 tested, 2.3% active; Fructose-bisphosphate aldolase (Mycobacterium tuberculosis (strain ATCC 25618 / H37Rv)), …;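 also: 0% = vehicle and 100% = reference inhibitor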
Mtb FBA inh conf – M. tuberculosis aldolase blockers, biochemical, fluorescence, strain H37Rv, confirmation | shares compounds with FBA Mtb inh | purified M. tuberculosis FBA, fluorescence read-out | inhibition, % at 1 µM | 5,600 tested, 78% active;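 also: 0% = vehicle wells and 100% = reference inhibitor wells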
GDH-TPI counter-2 – GDH-TPI coupling enzyme inhibitors, artefact control for M. tuberculosis FBA inhibitor project, biochemical, fluorescence, high throughput; inhibition, % at 1 µM; GDH-TPI coupled enzyme counterscreen; AID 652141, 2013; 5,600 tested, 81% active; shares compounds with FBA Mtb inh; in the data active = inhibition above about 10%
Active calls of the source: *; ? = inconclusive; . = no result shown; + = active, no number. Rule as the data show it, unless noted: active = inhibition above about 27%; inactive = the rest.

SMILES	Mtb bLac sens	Mtb UGM inh	Rv3671c inh	GDH-TPI counter-1	FBA Mtb inh	Mtb FBA inh conf	GDH-TPI counter-2
O=C(Nc1ccc(Cl)c(Cl)c1)Nc1ccccc1C(=O)O	-6	3	-22	-1	52*	35*	19*
O=C(COc1ccccc1)N/N=C/c1sc(=O)n(Cc2cccc(C(=O)O)c2)c1Cl	-5	1	2	23	-3	.	.
COc1ccc(C(=O)c2ccc(OC)c(OC)c2)cc1OC	-3	0	-6	15	-3	.	.
CC1(C(=O)N(CC(=O)NC2CCCC2)Cc2ccccc2)CC(=O)N=C2C=CC=CN21 (configuration not stated)	1	-2	-1	6	109*	140*	109*
O=C(COc1ccc2c(c1)oc(=O)c1ccccc12)NC(Cc1ccc(Cl)cc1)C(=O)O (configuration not stated)	-2	-1	-22	13	74*	186*	132*
COc1ccc(-c2cc3nnc(-c4ccccc4)nc3s2)cc1	6	-3	2	3	9	.	.
CCC(C)(C)C1CCC2(CC1)NC(=O)N(CC(=O)N(C)Cc1ccc(OC(F)F)cc1)C2=O (configuration not stated)	1	3	5	-10	-1	.	.
CC(=O)NN1CCc2cc3ccc(C)cc3nc21	3	1	-1	15	40*	-1	0
CCOC(=O)C1=C(COC(=O)CCOc2cc(C)ccc2C)NC(=O)NC1C (configuration not stated)	-3	0	-4	-8	-5	.	.
CNC(=O)c1ccc(-c2ccccc2)s1	-12	3	-1	5	28*	78*	53*
COc1ccc2[nH]c(=O)c(CN(C(=O)c3ccccn3)C3CCCCC3)cc2c1	-2	5	-9	12	11	.	.
CC(=O)Nc1cccc(C(=O)OCc2csc(CC(=O)Nc3ccccc3C)n2)c1	3	2	-19	8	5	.	.
NC(=O)COc1ccc2oc(-c3ccccc3)cc(=O)c2c1	.	.	.	23	77*	-4	-8
CCN1CCN(CC#CCOc2ccccc2OC)CC1	-4	-1	-4	5	0	.	.
Nc1cc(Cl)ccc1C(=O)OCC(=O)NC1CCCCCCC1	-6	2	-5	7	27*	73*	56*
COc1ccc(NC(=O)c2ccc3c(c2)S(=O)(=O)N=C2CCCCCN23)cc1S(N)(=O)=O	.	.	.	11	-3	.	.
c1cc(-c2cnc3cccnn23)c2cccnc2c1	.	.	.	16	38*	127*	115*
CCCCC1OC2(C)OC(=N)C1(C#N)C(C#N)(C#N)C2c1ccccc1 (configuration not stated)	-2	0	-3	11	78*	116*	83*
CCNC(=O)NC(=O)COC(=O)CCc1nc(=O)c2ccccc2n1C	1	0	1	2	5	.	.
Nc1nc2ccc(S(=O)(=O)c3ccc4nc(N)sc4c3)cc2s1	-1	-3	-16	8	28*	72*	49*
COc1ccc(CNC(=O)CSc2nc3cccnc3s2)cc1	11	-5	5	-4	2	.	.
O=C(COC(=O)c1ccccc1C(=O)c1ccccc1)Nc1cccc([N+](=O)[O-])c1	-6	-3	-4	5	55*	85*	74*
CC(=O)NCCc1ccc(S(=O)(=O)Nc2ccc(NC(=O)c3ccc(F)cc3)cc2)cc1	-8	6	-3	19	-3	.	.
Oc1ccc(Br)cc1/C=N/Nc1nc(N2CCCCC2)nc(N2CCOCC2)n1	1	-1	12	.	.	.	.
Cc1ccc(S(=O)(=O)N2CCOC23CCN(C(=O)c2ccccc2Br)CC3)cc1	-6	0	7	-6	1	.	.
SMILES	Mtb bLac sens	Mtb UGM inh	Rv3671c inh	GDH-TPI counter-1	FBA Mtb inh	Mtb FBA inh conf	GDH-TPI counter-2
NC(=O)c1nsc(C(=O)N(c2ccccc2)C(C(=O)NCc2ccc(F)cc2)c2ccc(O)cc2)c1N (configuration not stated)	-4	2	-17	4	37*	-2	-5
Cc1cc(=O)oc2cc(OCC(=O)N3CCOCC3)c(Cl)cc12	-7	1	-1	17	109*	+	+
CCCN(CC(=O)Nc1ccccc1C)C(=O)CCCOc1ccc(Br)cc1	5	-1	-3	-3	38*	-2	-4
Cn1c(=O)c2cc(NC(=O)NCc3ccc(F)cc3)ccc2n1Cc1cccc(C(F)(F)F)c1	.	.	.	6	98*	152*	139*
C[C@H]1CN([C@@H](C)CO)C(=O)c2cc(Br)cnc2O[C@@H]1CN(C)C(=O)NC1CCCCC1	.	.	.	8	-1	.	.
CCCCn1c(=NC(=O)c2cccnc2)c(C(=O)OCC)cc2c(=O)n3ccccc3nc21	.	.	.	-12	56*	134*	91*
C1=C[C@@H]2CCN(Cc3ccccc3)Cc3cccc(c32)C1	-1	2	-5	18	28*	+	+
O=C(c1cccc(S(=O)(=O)N2CCCC2)c1)N1CCOCC1	-3	-1	-6	3	0	.	.
CCN1CCc2c(sc3c2c(NCc2ccco2)nc2nnnn23)C1	4	5	5	8	64*	9	-2
CCCN(CCC)CCCNC(=O)c1cc2cc3ccc(Cl)cc3nc2o1	84	-2	0	8	11	.	.
CC1CN(C(=O)c2cc(-c3ccc(Cl)s3)nc3ccccc23)CC(C)O1 (configuration not stated)	2	0	1	14	65*	76*	60*
O=C(c1cccc(Br)c1)N1CCN(S(=O)(=O)N2CCCCCC2)CC1	-18	-2	2	-8	0	.	.
CCCCc1c(C)[nH]c2nc3ccccc3n2c1=O	4	0	-2	7	7	.	.
CC[C@]12c3[nH]c4cc(-c5ccco5)ccc4c3CCN1C(=O)[C@@H](CC(=O)NCCCOC)C[C@@H]2C(=O)N1CCN(C(=O)C2CC2)CC1	.	.	.	6	26	.	.
Cc1ccc(C2C=NN(c3ccccc3)C2=O)cc1 (configuration not stated)	0	1	6	1	5	.	.
C=CCNC(=O)c1ccc(C(=O)c2ccccc2)cc1	-1	0	-5	-10	1	.	.
CCc1nc2ccc(C(=O)NCCCn3ccnc3)cn2c1N(C)C(=O)C1CCCCC1	.	.	.	15	2	.	.
O=[N+]([O-])c1cccc(/C=N\N=C2c3ccccc3-c3ccccc32)c1O	9	-1	11	-2	0	.	.
O=C(O)c1ccccc1NCCO	0	1	9	7	48*	138*	123*
Cc1c(C(=O)NCc2n[nH]c(=S)n2-c2ccc(F)cc2)cccc1[N+](=O)[O-]	2	1	2	5	0	.	.
